Experimental data reported in PMC4053984, “DNA binding specificities of the long zinc-finger recombination protein PRDM9”.

molecular target: PRDM9Cst (Mus musculus (CAST/EiJ)); assay: competition EMSA; competition against biotin-labeled 75-bp Hlx1 B6 oligo; 10 mM Tris pH 7.5, 50 mM KCl, 1 mM DTT, 50 ng/ul poly(dI/dC), 0.05% NP-40, crude E. coli extract 3 ul in 20 ul; 1 h with unlabeled competitor, then 4 h with biotin-labeled 75-bp Hlx1; temperature not stated; high values mean tight binding; conditions: tags: N-terminal His tag (pBAD/HisB); dsDNA, one strand shown
Sequence (chain, as listed by the source): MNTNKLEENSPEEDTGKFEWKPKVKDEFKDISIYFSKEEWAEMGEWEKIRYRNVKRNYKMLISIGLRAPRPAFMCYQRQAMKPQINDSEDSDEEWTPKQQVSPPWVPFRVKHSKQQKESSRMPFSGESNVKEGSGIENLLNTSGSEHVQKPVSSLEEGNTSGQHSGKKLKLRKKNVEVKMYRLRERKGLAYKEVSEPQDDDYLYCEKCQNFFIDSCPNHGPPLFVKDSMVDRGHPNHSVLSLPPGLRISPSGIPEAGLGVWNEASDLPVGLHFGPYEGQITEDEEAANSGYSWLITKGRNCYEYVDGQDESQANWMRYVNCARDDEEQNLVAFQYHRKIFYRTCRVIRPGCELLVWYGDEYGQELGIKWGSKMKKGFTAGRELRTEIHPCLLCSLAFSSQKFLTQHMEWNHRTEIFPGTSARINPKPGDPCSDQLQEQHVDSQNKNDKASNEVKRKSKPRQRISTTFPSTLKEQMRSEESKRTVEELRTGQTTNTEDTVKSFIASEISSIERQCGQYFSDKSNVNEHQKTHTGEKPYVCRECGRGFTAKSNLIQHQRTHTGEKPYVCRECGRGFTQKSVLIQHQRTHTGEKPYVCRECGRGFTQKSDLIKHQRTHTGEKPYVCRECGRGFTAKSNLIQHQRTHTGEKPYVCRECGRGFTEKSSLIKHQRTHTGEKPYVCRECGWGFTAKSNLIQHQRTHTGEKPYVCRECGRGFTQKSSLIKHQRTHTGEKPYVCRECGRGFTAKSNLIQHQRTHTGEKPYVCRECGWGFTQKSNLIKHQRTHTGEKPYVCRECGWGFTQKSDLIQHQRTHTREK

| Sequence | binding signal |
| --- | --- |
| ATAGTGTGCAGACTTGGACCCTGCGCTTTCTTT | -0.4 Bmut (0 = wild type, -1 = scrambled) |
| ATAGTGTGCAGACGTGGACCCTGCCCTTTCTTT | -0.4 Bmut (0 = wild type, -1 = scrambled) |
| ATAGTGTGCAGACTTGGACCCTGCCCTTCCTTT | -0.1 Bmut (0 = wild type, -1 = scrambled) |
| ATAGTGTGCAGACTTGGACCCTGCCCGTTCTTT | 0.1 Bmut (0 = wild type, -1 = scrambled) |
| ATAGTGTGCAGACTTGGACCCTGACCTTTCTTT | -0.3 Bmut (0 = wild type, -1 = scrambled) |
| ATAGTGTGCAGACTTGTACCCTGCCCTTTCTTT | -0.8 Bmut (0 = wild type, -1 = scrambled) |
| ATAGTGTGCAGACTGGGACCCTGCCCTTTCTTT | -0.3 Bmut (0 = wild type, -1 = scrambled) |
| ATAGTGTCCAGACTTGGACCCTGCCCTTTCTTT | -0.1 Bmut (0 = wild type, -1 = scrambled) |
| ATAGTGTGCAGGCTTGGACCCTGCCCTTTCTTT | -0.1 Bmut (0 = wild type, -1 = scrambled) |
| ATAGTGAGCAGACTTGGACCCTGCCCTTTCTTT | -0.3 Bmut (0 = wild type, -1 = scrambled) |
| ATAGTGTGCAGACATGGACCCTGCCCTTTCTTT | -0.7 Bmut (0 = wild type, -1 = scrambled) |
| ATAGTGTGCAGACTTGGACCCTGCCCTCTCTTT | -0.1 Bmut (0 = wild type, -1 = scrambled) |
| ATAGTGTGCAGACTTGGACCCTCCCCTTTCTTT | -0.1 Bmut (0 = wild type, -1 = scrambled) |
| ATAGTATGCAGACTTGGACCCTGCCCTTTCTTT | 0 Bmut (0 = wild type, -1 = scrambled) |
| ATAGTGTGCAGACTTGGACCCTGCCCTTACTTT | -0.1 Bmut (0 = wild type, -1 = scrambled) |
| ATAGTGTACAGACTTGGACCCTGCCCTTTCTTT | 0.1 Bmut (0 = wild type, -1 = scrambled) |

| Sequence | binding signal |
| --- | --- |
| ATAGTGTGCAGACTTGGACCCTGTCCTTTCTTT | 0.02 Bmut (0 = wild type, -1 = scrambled) |
| AAAGTGTGCAGACTTGGACCCTGCCCTTTCTTT | 0 Bmut (0 = wild type, -1 = scrambled) |
| ATAGTGTGCAGACTTGAACCCTGCCCTTTCTTT | 0.2 Bmut (0 = wild type, -1 = scrambled) |
| ATAGTGTGCAGACTTTGACCCTGCCCTTTCTTT | 0 Bmut (0 = wild type, -1 = scrambled) |
| ATAGTGTGCAGACTTGGAACCTGCCCTTTCTTT | -0.1 Bmut (0 = wild type, -1 = scrambled) |
| ATAGTGTGCAGACTTGGACCCTGGCCTTTCTTT | 0.03 Bmut (0 = wild type, -1 = scrambled) |
| ATAGTGTGCAGACTTGGACCCTGCCCATTCTTT | 0.09 Bmut (0 = wild type, -1 = scrambled) |
| ATAGTGTGCAGACTTGGACCCCGCCCTTTCTTT | -0.1 Bmut (0 = wild type, -1 = scrambled) |
| ATAGTGTGCAGACTTGGACCCTGCCCTATCTTT | 0.13 Bmut (0 = wild type, -1 = scrambled) |
| ATAGTGTGCAGACTTGGACCCTGCCCTTTCTTC | 0.14 Bmut (0 = wild type, -1 = scrambled) |
| ATAGTGTGCAGACTTGGACCTTGCCCTTTCTTT | 0.06 Bmut (0 = wild type, -1 = scrambled) |
| ATAGTGTGCTGACTTGGACCCTGCCCTTTCTTT | -0.4 Bmut (0 = wild type, -1 = scrambled) |
| ATAGTGTGCAGACTTGGACCCTGCCCTTTCTTG | 0.09 Bmut (0 = wild type, -1 = scrambled) |
| ATAGTGTGCAGACCTGGACCCTGCCCTTTCTTT | 0 Bmut (0 = wild type, -1 = scrambled) |
| ATAGTGTGCAGACTTGGACCCTGCCCTTTCCTT | 0.12 Bmut (0 = wild type, -1 = scrambled) |
